# Results published in PubChem BioAssay (EPA / NIEHS).
# “And” between values parts separate entries of the source, which are not always exact repeats. Identical values can stand only once. Records with an inconclusive call do not appear. A structure can be active in one record and inactive in another. The source made the active and inactive calls. Rule for the calls, unless noted: active = hit-call score of the fitted dose curve at least 0.9, where 1 is the maximum; inactive = score below 0.9.
# What was measured:
# [1] = CCTE_Padilla_ZF_144hpf_TERATOSCORE: (Legacy) CCTE's 144 Hour Post-fertilization zebrafish Assay Teratoscore, Padilla Lab (AID 2283679);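 for AC50: zebrafish embryos with chorions exposed by immersion from 6-8 hpf to 5 dpf with daily renewal; teratogenicity score from eye scoring of death hatching and malformations at 144 hpf; higher score means more developmental defects relative to DMSO baseline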
# How it was run: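 Larvae scored by eye at 144 hpf for death, hatching and malformations after a day in clean Hanks'. Before that, daily-renewed exposure at 80 uM (0.4% DMSO, 26C) from roughly 6-8 hpf through 5 dpf, 4 embryos per chemical.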
# [2] = STM_H9_OrnithineISnorm_perc: Stemina devTOX quickPredict H9 human embryonic stem cell (hESC)-based Assay for Ornithine (ORN) Metabolite Biomarker, Normalized (AID 2283712);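 note: ornithine released into spent medium during last day measured by mass spectrometry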
# How it was run: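 UPLC-HRMS readout: endogenous ornithine EIC area / 13C-ORN internal standard, then % of 0.1% DMSO median. H9 hESCs (pluripotent), 72h exposure, re-dosed with fresh media q24h; last 24-h spent media, deproteinized in 40% acetonitrile.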
# [3] = STM_H9_CystineISnorm_perc: Stemina devTOX quickPredict H9 human embryonic stem cell (hESC)-based Assay for Cystine (CYSS) Metabolite Biomarker, Normalized (AID 2283713)
# How it was run: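 UPLC-HRMS read-out: endogenous cystine peak area in spent medium, normalized to isotope-labeled internal standard and to median of 0.1% DMSO controls. Pluripotent H9 cells, 72h exposure, daily medium/compound replenishment; medium from last 24h sampled.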
# [4] = CEETOX_H295R_MTT_cell_viability: Viability Assessment in the CeeTox HT-H295R MTT Assay (AID 2283718);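 for AC50: curve fitted both ways so AC50 may mark viability loss or gain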
# How it was run: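 H295R cells prestimulated 48 h with 10 uM forskolin, then exposed 48 h to test chemical (0.1% DMSO final). Viability by MTT (0.5 mg/ml, 4 h, 37 C), absorbance 570/650 nm; percent change versus DMSO, bidirectional fit.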
# [5] = Tanguay_ZF_120hpf_ActivityScore_legacy: (Legacy) Oregon State University Tanguay Lab 120 Hour Post-fertilization zebrafish Assay Score for Activity (AID 2283742; active = hit-call score of the fitted dose curve at least 0.9, where 1 is the maximum;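 for AC50: dechorionated Tropical 5D wild-type zebrafish embryos held singly per well; static exposure from 6 hpf until 120 hpf at 28 °C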)
# How it was run: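 In this whole-embryo screen, dechorionated zebrafish were exposed from 6 hpf until 120 hpf at 28C under a 0.64% DMSO vehicle. Developmental malformations and death were recorded by brightfield microscopy as binary endpoints.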
# [6] = biological target: Luciferin 4-monooxygenase (Photinus pyralis) (UniProt P08659); experiment: CCTE_Simmons_QuantiLum_inhib_2: CCTE's Firefly Luciferase Inhibition Assay, Simmons Lab (AID 2283767; active = hit-call score of the fitted dose curve at least 0.9, where 1 is the maximum;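 for AC50: potency for inhibitors that lower luciferase luminescence relative to DMSO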)
# How it was run: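 Cell-free QuantiLum luciferase, 5 ng/well; compounds 5 nM–87.5 uM final, 8 conc, 0.5% DMSO; 30 min, 37C, dark. Detection reagent (150 uM D-luciferin, 147 uM dATP, CoA, DTT, pH 7.8 final) injected per well, kinetic luminescence. Triplicate biological replicates.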
# [7] = STM_H9_OrnCyssISnorm_ratio: Stemina devTOX quickPredict H9 human embryonic stem cell (hESC)-based Assay for Ornithine (ORN):Cystine (CYSS) Ratio (AID 2283714; active = hit-call score of the fitted dose curve at least 0.9, where 1 is the maximum)
# How it was run: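 H9 hESC, 72h, q24h re-dose; last-day media → acetonitrile deproteinization → UPLC-HRMS. ORN:CYSS ratio from isotope-normalized EIC areas, vs 0.1% DMSO; MTX references on each plate.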
# [8] = read-out: Cytochrome P450 (CYP24A1_1), CYP24A1 (gene 1591); experiment: LTEA_HepaRG_CYP24A1_1: Life Technologies and Expression Analysis (LTEA) Assay for Cytochrome P450 (CYP24A1_1) using HepaRG (AID 2283671); conditions: mRNA level, 48 h; actives raise or lower the signal
# How it was run: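 Cultures of human HepaRG were treated in duplicate for 48 h (0.5% DMSO vehicle, highest dose 100 uM). CYP24A1 mRNA by qRT-PCR, normalized to ACTB, GAPDH, POLR2A.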
# [9] = tested on: Thyroperoxidase (TPO), gene 445522; experiment: CCTE_Simmons_GUA_TPO: CCTE's Guaiacol Assay for Thyroperoxidase (TPO) Inhibition, Simmons Lab (AID 2283750; active = hit-call score of the fitted dose curve at least 0.9, where 1 is the maximum)
# How it was run: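 Porcine thyroid microsomes (25 ug) in 200mM potassium phosphate, preincubated 30 s at 37C with compound (8 concentrations, 5 nM–87.5 uM) and 35mM guaiacol; 1mM H2O2 starts reaction. Absorbance change at 450nm over first 80 s; loss of signal versus DMSO, three replicates.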
# Luciferin 4-monooxygenase (Photinus pyralis), sequence (P08659 whole entry, looked up): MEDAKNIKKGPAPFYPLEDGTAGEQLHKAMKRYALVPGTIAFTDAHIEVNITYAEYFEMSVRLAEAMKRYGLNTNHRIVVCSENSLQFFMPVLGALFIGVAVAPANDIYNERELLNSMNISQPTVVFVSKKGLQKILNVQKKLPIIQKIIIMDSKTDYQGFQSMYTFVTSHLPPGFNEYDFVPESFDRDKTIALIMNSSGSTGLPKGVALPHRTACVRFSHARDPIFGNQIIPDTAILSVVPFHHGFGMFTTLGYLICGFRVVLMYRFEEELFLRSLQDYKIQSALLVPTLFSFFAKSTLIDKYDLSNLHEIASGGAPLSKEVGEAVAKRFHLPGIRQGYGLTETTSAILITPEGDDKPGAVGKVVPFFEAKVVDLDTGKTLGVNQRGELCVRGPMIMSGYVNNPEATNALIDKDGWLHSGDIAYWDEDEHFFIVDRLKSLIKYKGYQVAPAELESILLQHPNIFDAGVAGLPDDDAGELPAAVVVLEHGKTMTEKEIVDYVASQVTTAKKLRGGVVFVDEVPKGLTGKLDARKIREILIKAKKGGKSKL
structure (smiles),measurement,setting,value
CCC(C)(C)C(=O)O[C@H]1C[C@@H](C)C=C2C=C[C@H](C)[C@H](CC[C@@H]3C[C@@H](O)CC(=O)O3)[C@H]21,AC50,[1],115 nM (active) and 2.58 nM (active) and 7.92 nM (active)
same,AC50,[2],0.000728 µM (active)
same,outcome,[3],inactive
same,outcome,[4],inactive
same,AC50,[5],0.403 µM (active)
same,outcome,[6],inactive
O=C(O)c1cccc(N(Cc2cccnc2)c2ccc(OC(F)F)c(OC(F)F)c2)c1,AC50,[1],26.5 µM (active)
same,outcome,[4],inactive
same,outcome,[5],inactive
same,outcome,[6],inactive
CCCCCCCCCCCCc1ccccc1,outcome,[1],inactive
same,outcome,[2],inactive
same,outcome,[3],inactive
same,outcome,[5],inactive
CC[C@H](C)C(=O)O[C@H]1C[C@@H](C)C=C2C=C[C@H](C)[C@H](CC[C@@H]3C[C@@H](O)CC(=O)O3)[C@H]21,AC50,[1],7.47 nM (active) and 5.89 nM (active) and 5.45 nM (active)
same,outcome,[2],inactive
same,AC50,[3],13.2 µM (active)
same,AC50,[7],6.84 µM (active)
same,outcome,[4],inactive
same,AC50,[5],1.68 µM (active)
same,AC50,[6],77.6 µM (active)
same,outcome,[6],inactive
C=CCCCCCCCCC(=O)O,AC50,[1],60.1 µM (active)
same,outcome,[4],inactive
same,outcome,[5],inactive
Oc1ccc2c(c1)-c1ccccc1C2,AC50,[1],32.9 µM (active)
same,AC50,[4],32.8 µM (active)
same,AC50,[5],46.6 µM (active)
same,outcome,[6],inactive
COCCOCCOCCOC,outcome,[1],inactive
same,outcome,[2],inactive
same,outcome,[3],inactive
same,outcome,[7],inactive
same,outcome,[5],inactive
CC(C)CCCCCCOC(=O)c1ccc(C(=O)OCCCCCCC(C)C)c(C(=O)OCCCCCCC(C)C)c1,outcome,[8],inactive
same,outcome,[5],inactive
CCOc1cccc(-n2cc(C(=O)N3CCN(c4cc(C(=O)O)c5ccccc5c4)CC3)nc2-c2ccc(C)cc2)c1,AC50,[1],16.6 µM (active)
same,outcome,[4],inactive
same,outcome,[5],inactive
same,outcome,[6],inactive
Cc1ccc(N)cc1O,outcome,[1],inactive
same,outcome,[4],inactive
same,outcome,[5],inactive
same,AC50,[9],3.61 µM (active)
same,AC50,[6],17.4 µM (active)
CN(C)c1ccc(Cc2ccc(N(C)C)cc2)cc1,AC50,[1],25.2 µM (active)
same,outcome,[4],inactive
same,outcome,[5],inactive
same,outcome,[6],inactive
COc1ccc(/C=C/S(=O)(=O)NC(=O)c2ccc(C)cc2Cl)cc1,outcome,[1],inactive
same,AC50,[4],3.37 µM (active)
same,outcome,[5],inactive
Nc1nc2ncc(CNc3ccc(C(=O)N[C@@H](CCC(=O)O)C(=O)O)cc3)nc2c(=O)[nH]1,outcome,[1],inactive
same,outcome,[2],inactive
same,outcome,[3],inactive
same,outcome,[5],inactive
same,outcome,[9],inactive
same,outcome,[6],inactive
